This test is described as follows: inhibitors of VEEV TC-83 cytopathic effect, confirmation, Vero cells (AID 588727). The following applies: VEEV TC-83 cytopathic effect inhibition, at 20 µM. A general note: Protection from cytopathic effect is a common read-out in antiviral testing.
The mark [1] stands for this setting: measured here: 10K pilot screen inhibition, stronger effect = higher value.
Where [2] appears, read: stronger effect = higher value unless noted.

Among all 350,000 compounds or so, about 450 (0.13%) were called active. How the calls were made is not given here. Not all results are given here. Measured potencies and affinities stand elsewhere.

Take `O=c1[nH]c(CSc2ncccn2)nc2c1cnn2-c1ccccc1`: the inhibition runs as follows: (stronger effect = higher value) 5.59% (inactive); under setting [1], 3.44%. As for `c1ccc(-n2ncc3c2ncn2nc(CSc4nc5ccccc5s4)nc32)cc1`, the inhibition entry under setting [2] is “inactive”.

Turning to `CCc1ccc(OCC(=O)Nc2nnc(-c3ccco3)s2)cc1`, under setting [2], the inhibition is 0.88% (inactive). Regarding `Cc1ccc(-n2ncc3c(NCc4ccccn4)ncnc32)c(C)c1`, under setting [2], the inhibition is 1.72% (inactive). Turning to `CSc1ncnc2c1cnn2-c1ccc(C)cc1C`, the inhibition under setting [2] is 8.17% (inactive). The same measure, in the same setting: with `Fc1ccc(-n2ncc3c(SCc4cccnc4)ncnc32)cc1` the figure was 3.59% (inactive); with `Cc1ccc(-n2ncc3c(NCc4cccnc4)ncnc32)c(C)c1`, 1.66% (inactive).

On to `COc1ccc(C(C(=O)NCC2CCCO2)N(Cc2ccc(F)cc2)C(=O)CNC(=O)c2ccco2)cc1OC` (configuration not stated), for which, under setting [2], the inhibition was 1.15% (inactive). Take `Cc1cc(O)ccc1N1C(=O)c2cccc3cc([N+](=O)[O-])cc(c23)C1=O`: the inhibition result under setting [2] was “inactive”. Regarding `O=C1c2cccc3cc([N+](=O)[O-])cc(c23)C(=O)N1c1nncs1`, under setting [2], the inhibition result was “inactive”. The same measure, in the same setting: with `Cc1ccc(C)c(OCc2cc(C(=O)N3CCN(c4ccccc4C)CC3C)no2)c1` (configuration not stated) the figure was 4.26% (inactive); with `Cc1cc(C(=O)N(Cc2nnc(-c3ccc(Cl)cc3)o2)C(C)C)c2ccccc2n1`, 8.49% (inactive); with `c1ccc(-c2nc(-c3ccccn3)no2)cc1`, “inactive”.

`c1ccc(-c2cnnc(-c3ccccn3)n2)cc1`: the inhibition under setting [2] is 2.25% (inactive). `CCCCn1c(N)c(N(CCC(C)C)C(=O)CSc2nnc3ccccn23)c(=O)[nH]c1=O`: the inhibition under setting [2] was 0.96% (inactive).

As to `COCCCNC(=O)/C=C/c1ccc(Cl)cc1`, the inhibition entry under setting [2] was “inactive”. `CN(C)CCCNC(=O)/C=C/c1ccc2c(c1)OCO2`: the inhibition (stronger effect = higher value) is 0.85% (inactive) and the inhibition under setting [1] turned out to be 1.09%. Regarding `Cc1cc(-c2nnc(CCC(=O)NC(C)c3ccc(F)cc3)o2)no1` (configuration not stated), the inhibition reads like this: (stronger effect = higher value) 0.09% (inactive); under setting [1], 1.8%. As to `Nc1nnc(SCC(=O)OCC(=O)Nc2ccc(Br)cc2F)s1`, the inhibition under setting [2] was 1.19% (inactive). The same measure, in the same setting: with `COc1ccc(S(=O)(=O)N2CCOCC2)cc1C(=O)NCc1ccccc1CN1CCCC1` the figure was 0.08% (inactive); with `CCc1ccc(-c2nc(CSCC(=O)NCCCN3CCCC3=O)c(C)o2)cc1`, 3.51% (inactive).

In the case of `CCCOc1ccccc1/C=C1\SC(N)=NC1=O`, the inhibition under setting [2] was 2.5% (inactive).

As for `O=C1N=C(N2CCCCC2)S/C1=C\c1ccccc1F`, the inhibition under setting [2] is 0.16% (inactive). As for `CCOC(=O)C1CCCN(c2oc(-c3ccc(OC)cc3)nc2C#N)C1` (configuration not stated), the inhibition under setting [2] was 2.16% (inactive). Regarding `O=C(COC(=O)COc1ccccc1)NCCc1ccccc1`, the inhibition under setting [2] is 0.2% (inactive). Same read-out and setting: in the case of `CCC(=NC(C)c1ccccc1)c1c(O)[nH]c(=O)[nH]c1=O` (configuration not stated) it was 1.39% (inactive). Regarding `CCn1c(SCC(=O)N/N=C/c2ccc(OC)c(OC)c2)nc2ccccc21`, the inhibition is, setting by setting: (stronger effect = higher value) 4.2% (inactive); under setting [1], 2.22%.

`C=CCSc1nc2ccccc2n1C(=O)/C=C/c1cc(OC)c(OC)c(OC)c1`: the inhibition under setting [2] was 2.65% (inactive).

For the compound `CC(=O)N1CCC(N(CCCOC(C)C)S(=O)(=O)c2ccc([N+](=O)[O-])cc2)CC1`, the inhibition result under setting [2] was “inactive”. Regarding `Cc1ccc(-c2nc(CSCC(=O)N3CCCC3)c(C)o2)cc1`, the inhibition entry under setting [2] is “inactive”. In the case of `Cc1oc(-c2ccccc2Cl)nc1CSCC(=O)O`, the inhibition under setting [2] was 1.08% (inactive). As to `COc1ccc(NC(=O)c2cn(-c3ccccc3)nc2-c2ccncc2)cc1`, the inhibition under setting [2] is 8.65% (inactive). As to `Cc1onc(-c2ccccc2)c1C(=O)NC(=S)NNC(=O)c1ccncc1`, the inhibition under setting [2] is 1.78% (inactive). In the case of `O=C(NC(=S)NCCO)c1cn(-c2ccccc2)nc1-c1ccccc1`, under setting [2], the inhibition is 1.03% (inactive).

For the compound `CCN(CC)CCNC(=S)NC(=O)c1cn(-c2ccccc2)nc1-c1ccc(OC)cc1`, the inhibition entry under setting [2] was “inactive”.

Turning to `Cc1onc(-c2ccccc2)c1C(=O)Nc1sc2c(c1C#N)CCC2`, under setting [2], the inhibition is 2.67% [measured here: 10K pilot screen inhibition, stronger effect = higher value] and the result was inactive. For the compound `Cc1ccc(NC(=O)Nc2nnc(-c3ccccc3F)s2)cc1`, the inhibition under setting [2] is 0.72% (inactive). For `Cc1ccc(S(=O)(=O)N(C)c2ccc(C(=O)Nc3c(C)n(C)n(-c4ccccc4)c3=O)cc2)cc1`, under setting [2], the inhibition is 2.04% (inactive). With `Cn1ncc(Br)c1C(=O)O`, the inhibition was 0.63% (inactive) (stronger effect = higher value) and 1.4% under setting [1]. For the compound `CCC1CSC(Nc2ccc(C(=O)/C=C/c3ccc(Br)cc3)cc2)=N1` (configuration not stated), the inhibition under setting [2] is 0.39% (inactive). `CCC1CSC(Nc2ccc(C(=O)/C=C/c3cccc(C)c3)cc2)=N1` (configuration not stated): the inhibition under setting [2] is 32.8% (inactive). Same read-out and setting: with `COc1ccc(C(=O)NC2CCCc3c2cnn3-c2cc(F)cc(F)c2)c(OC)n1` (configuration not stated) the figure was 0.41% (inactive); with `Cc1cc(C(=O)NC2CCCc3c2cnn3-c2cccc(C)c2C)n(C)n1` (configuration not stated), “inactive”; with `O=C(NC1CCCc2c1cnn2-c1ccc(F)cc1F)c1ccccn1` (configuration not stated), “inactive”. Consider `COCCC(=O)NC1CCCc2c1cnn2-c1cccc(C)c1C` (configuration not stated), for which the inhibition result under setting [2] is “inactive”. In the case of `O=C(NC1CCCc2c1cnn2-c1ccccc1F)c1ccncc1` (configuration not stated), the inhibition result under setting [2] was “inactive”.

The term inhibition denotes the percentage by which the read-out fell short of the control.

The record behind these values is PubChem BioAssay AID588727 (Southern Research Specialized Biocontainment Screening …, 2011).
